# Assay outcomes: PubChem, The Scripps Research Institute Molecular Screening Center
# MITF inh = MITF inhibitors, primary screen, biochemical, AlphaScreen, human; AlphaScreen MITF homodimerization, bead proximity signal; Microphthalmia-associated transcription factor (Homo sapiens), O75030; inhibition, % at 2.6 µM; 650,000 tested, 0.91% active; in the data active = inhibition above about 50%;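 note: 0% = vehicle wells with protein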
# FBW7 activator = FBW7 E3 ligase activators, primary screen, biochemical, AlphaScreen, human. AlphaScreen FBW7–phospho-cyclin E peptide binding, activator screen. normalized activity (activation), % at 26.1 µM. 650,000 tested, 0.13% active; in the data active = normalized activity above about 1.9%;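 note: purified mutant Fbw7 with reduced substrate affinity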
# GPR151 ag = activators of human GPR151, primary screen, cell-based, PathHunter beta-arrestin, luminescence; PathHunter beta-arrestin GPR151 cells; activation, % at 11.2 µM; 650,000 tested, 1% active; AID 1508602, 2020; in the data active = activation above about 4.9%;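 note: 0% = median of compound wells and 100% = cells with positive control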
# TEAD-YAP inh = TEAD-YAP interaction inhibition, primary screen, TEAD-YAP interaction inhibitor project, luminescence, HEK-TIYL cells | TEAD-Gal4/YAP UAS-luciferase luminescence | inhibition, % at 9.12 µM | 640,000 tested, 1.4% active | AID 1259422, 2018; in the data active = inhibition above about 32%;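 note: 0% = median of test compound wells and 100% = reference inhibitor wells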
# GPR151 confirm = GPR151 activators, triplicate retest, confirmation, cell-based, PathHunter beta-arrestin, luminescence | shares compounds with GPR151 ag | GPR151 PathHunter beta-arrestin cells, 90 min; % of EA-reagent control over plate median | activation, % at 11.2 µM | 6,700 tested, under 10 active;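 active = mean percent activation across replicates above the confirmation screen cutoff of 4.91%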
# GPR119 counter = GPR119 activators in beta-arrestin cells, counter-screen for GPR151 activator project, cell-based, PathHunter beta-arrestin, luminescence, triplicate. activation, % at 11.2 µM. 90 min; 0 = compound-well median, 100 = enzyme-acceptor control. AID 1508611, 2020. shares compounds with GPR151 ag. 6,700 tested, 0.3% active;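 active = mean percent activation in the counterscreen above 29.09%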;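 note: counterscreen on off-target GPR119 to flag nonselective hits from the GPR151 activator screen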
# Target sequence (Q8TDV5 whole entry, looked up): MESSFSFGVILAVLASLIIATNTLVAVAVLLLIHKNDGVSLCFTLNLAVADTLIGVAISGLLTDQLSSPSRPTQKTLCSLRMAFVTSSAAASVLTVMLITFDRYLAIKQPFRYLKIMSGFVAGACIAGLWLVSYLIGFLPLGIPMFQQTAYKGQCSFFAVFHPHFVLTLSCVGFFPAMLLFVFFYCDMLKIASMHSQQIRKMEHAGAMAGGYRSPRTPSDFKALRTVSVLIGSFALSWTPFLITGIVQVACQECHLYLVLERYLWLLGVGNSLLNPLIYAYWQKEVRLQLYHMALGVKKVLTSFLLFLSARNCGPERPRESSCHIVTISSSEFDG
# Numbers without * were called inactive; nt = not tested or not shown; ! = a repeat was not active. An excerpt weighted towards active compounds, which were near 3.5% of everything screened.
SMILES,MITF inh,FBW7 activator,GPR151 ag,TEAD-YAP inh,GPR151 confirm,GPR119 counter
Cc1cccc(/C=N/NC(=O)c2ccc(F)cc2)n1,1,0,1,-30,nt,nt
CC(C)(C)C1=NN(CC(=O)Nc2nccs2)C(=O)c2cc3ccccc3n2C1,-16,0,6.1*,-3,0,8
O=C1CCSc2c1cccc2C(=O)NCc1ccc2c(c1)OCO2,3,0,5.6*,26,1,1
COc1ccccc1/C=N/N=C1/NC(=O)C(CC(=O)Nc2cccc(C(C)=O)c2)S1 (centres undefined),-5,0,12*,-6,1,20
CCC1CCCCN1CCN1C(=O)C2C(C(=O)Nc3cc(C)cc(C)c3)C3C=CC2(O3)C1C(=O)NC1CCCC(C)C1C (centres undefined),15,1,0,8,nt,nt
O=C(c1cc([N+](=O)[O-])cc([N+](=O)[O-])c1)n1cnc2ccccc21,21,1,-1,-7,nt,nt
CCOC(=O)C1=C(O)/C(=C/c2ccc(C(=O)OC)cc2)SC1=NC(=O)c1ccccc1,4,0,6.7*,0,0,-2
CCC(C)NC(=O)CN(c1cccc(C(F)(F)F)c1)S(C)(=O)=O (centres undefined),-3,0,0,3,nt,nt
O=C(Nc1ncc(C(O)(C(F)(F)F)C(F)(F)F)s1)c1ccccc1Cl,0,0,6.6*,-44,2,3
CCOc1nc(Nc2ccc(C3Nc4ccccc4O3)cc2)nc(N2CCOCC2)n1 (centres undefined),10,0,0,7,nt,nt
N#Cc1ccc(Oc2ccc(NC(=O)/C=C\C(=O)O)cc2)cc1,5,0,5.3*,-5,1,9
Cc1ccccc1C(=O)n1cnc2cc([N+](=O)[O-])ccc21,-259,0,7.1*,7,1,-1
COc1cc(/C=N/NC(=O)CN2CC(c3ccccc3)CC2=O)cc2sc(=O)oc12 (centres undefined),0,0,0,5,nt,nt
O=C(Cn1c(=O)n(Cc2ccccn2)c(=O)c2ncccc21)OCc1ccccc1,7,0,0,2,nt,nt
Cc1ccc(C2(O)CSC3=C(C#N)C(c4ccc(F)cc4)CC(=O)N32)cc1 (centres undefined),-6,0,1,-5,nt,nt
c1nc(NCCN2CCOCC2)c2c3c(sc2n1)CCCC3,-4,0,1,-6,nt,nt
COC(=O)c1cc(OC)c(OC)cc1NC(=S)N1CCCC1,3,0,2,7,nt,nt
CCN(CC)c1ccc(/C=N/NC(=O)c2ccccc2Cl)c(O)c1,8,0,7.3*,1,0,-8
COC(=O)[C@H](Cc1ccccc1)NC(=O)c1cc(Cc2ccccc2)no1,-12,0,-1,-45,nt,nt
COc1ccccc1/C=N/NC(=O)c1ccccc1Cl,24,0,0,-4,nt,nt
CCOC(=O)CN1C(=O)SC(Nc2ccccc2)C1=O (centres undefined),3,0,7.8*,3,0,8
CCSc1ccccc1C(=O)NC(C)c1ccccc1 (centres undefined),2,0,5.5*,-5,0,3
Fc1ccc(C2=CC(c3ccccc3)n3nnnc3N2)cc1 (centres undefined),-5,0,1,-18,nt,nt
NS(=O)(=O)c1ccc(CCNC(=O)c2cc(-c3ccccc3)nc3ccccc23)cc1,-16,0,6.2*,3,1,2
c1nc(NCC2CCCO2)c2c3c(sc2n1)CCCC3 (centres undefined),-1,0,1,-2,nt,nt
SMILES,MITF inh,FBW7 activator,GPR151 ag,TEAD-YAP inh,GPR151 confirm,GPR119 counter
Cc1ccccc1CNC(=O)C(=O)NCc1ccc2c(c1)OCO2,2,0,5.4*,7,0,6
Cc1ccc(S(=O)(=O)/N=C/C=C2\N(C)c3ccccc3C2(C)C)cc1,-1,0,2,6,nt,nt
Cc1nc(N)n(N)c(=O)c1CCCN1C(=O)c2ccccc2C1=O,2,0,-2,-61,nt,nt
Cc1ccc2oc(=O)c3cnn(CC(=O)N4CCCC(C)C4)c3c2c1 (centres undefined),-2,0,0,-4,nt,nt
CC(=O)C/C(C)=N/NC(=O)C(C)Oc1ccc(Cl)cc1C (centres undefined),3,0,0,17,nt,nt
Cc1nnc(NC(=O)c2ccccc2Cl)s1,14,0,0,-33,nt,nt
COc1cccc(NC(=O)C2CCCN2S(=O)(=O)c2cccc3cccnc23)c1 (centres undefined),5,0,7.3*,-21,0,0
Cc1ccc(-n2c3c(cc(C(=O)NCC4CCCO4)c2=O)C(=O)CC(C)(C)C3)cc1 (centres undefined),-3,0,11*,7,1,-3
c1nc(NCc2ccc(CN3CCOCC3)cc2)c2c3c(sc2n1)CCC3,-1,0,6.3*,33*,1,-6
CSc1cccc(NC(=O)C2C3C=CC4(O3)C2C(=O)N(C(C)C)C4C(=O)NC2CCCC(C)C2C)c1 (centres undefined),8,0,5.8*,4,1,-1
Cc1cc([N+](=O)[O-])nn1CC(=O)Nc1sc2c(c1C(=O)OC(C)C)CCCC2,-13,0,1,-5,nt,nt
COc1cc(C#N)c(NC(=S)N2CCCC2)cc1OC,7,0,5.4*,-1,-1,-3
Cc1ccc(CNCc2c(C(=O)O)c(C)n(Cc3ccccc3F)c2C)o1,5,0,0,-2,nt,nt
O=C(NCc1ccc2c(c1)OCO2)c1ccc(Br)s1,2,0,6.2*,-2,0,4
c1cncc(-c2cc(NCc3ccco3)nc(-c3ccncc3)n2)c1,18,0,5.1*,3,-1,-16
CC(=O)C(Sc1nc(NC(C)C)nc(N(C)C)n1)C(C)=O,16,1,5.3*,-12,0,5
CCCCN1C(=O)SC(Nc2ccc(F)cc2)C1=O (centres undefined),6,0,8.2*,3,-2,-7
COC(=O)C1=C(C)N(c2ccc(C(C)C)cc2)C(=O)/C1=C\c1ccco1,11,0,6.0*,29,0,12
C=CCn1c(=O)c(CN2CCC(N3CCN(CC)CC3)CC2)cc2cc(C)ccc21,-28,0,0,-5,nt,nt
O=CN1CCCN(C2CCN(c3ccc(NC(=O)Cc4cccc(F)c4)cc3)CC2)CC1,-3,0,0,-3,nt,nt
